Laboratory results reported in the supplement of paper PMC8728848.
Only a selection was taken, and the strongest signals are over-represented in it overall.

B1: PEB3 (Campylobacter jejuni), Q0PBL7 (protein)
chain: MKKIITLFGACALAFSMANADVNLYGPGGPHTALKDIANKYSEKTGVKVNVNFGPQATWFEKAKKDADILFGASDQSALAIASDFGKDFNVSKIKPLYFREAIILTQKGNPLKIKGLKDLANKKVRIVVPEGAGKSNTSGTGVWEDMIGRTQDIKTIQNFRNNIVAFVPNSGSARKLFAQDQADAWITWIDWSKSNPDIGTAVAIEKDLVVYRTFNVIAKEGASKETQDFIAYLSSKEAKEIFKKYGWRE
B2: Pwp5 ND (Candida glabrata) (protein)
chain: MGSSHHHHHHSSGLVPRGSHMASANPVPLTNVCYFPEEYPRQAGFRAITAGLASTILQGSVDELLNYSGLSSLTTQQTTTTTPNFQLPTLPLPTNVYGLTVVPLYLLVQLQGYFVPPVSGQYTFSLENTNDAAIIFFGNPSAFPCGDLSAWPQASADDITVTDGTFPSRTLFLKAGVAYPMRISYYNSLGSGNLAVSFTDPGGTKRTNWNGYIWRYNSCSTCTYT

Experiments:
Experiment in all cases: glycan array binding signal (z-score within array); higher = stronger binding
Details in all cases: glycan notation: IUPAC condensed, linker removed
[1] = target: Neu5Ac(a2-6)GlcNAc(b1-4)GlcNAc
Outline: (§1)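 Glycan array data were curated from 3228 arrays in the Consortium for Functional Glycomics database and kept only where the protein sequence was available. Glycan names were converted to IUPAC-condensed notation, and columns mapping to the same glycan were averaged. The binding signal is a within-array Z-score, averaged across arrays of the same protein sequence at different concentrations or buffers and across linkers. Negative Z-scores can be read as non-binding.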

[2] = target: Neu5Ac(a2-8)Neu5Ac(a2-8)Neu5Ac(a2-8)Neu5Ac(a2-3)[GalNAc(b1-4)]Gal(b1-4)Glc
Outline: as §1

[3] = target: Neu5Gc(a2-3)Gal(b1-4)GlcNAc
Outline: as §1

[4] = target: Fuc(a1-2)Gal(b1-3)GalNAc(b1-4)[Neu5Ac(a2-3)]Gal(b1-4)Glc
Outline: as §1

[5] = target: Fuc(a1-2)Gal(b1-3)GlcNAc6S
Outline: as §1

[6] = target: Fuc(a1-2)Gal(b1-3)[Fuc(a1-4)]GlcNAc
Outline: as §1

[7] = target: Fuc(a1-2)Gal(b1-4)GlcNAc(b1-2)[Fuc(a1-2)Gal(b1-4)GlcNAc(b1-4)]Man(a1-3)[Fuc(a1-2)Gal(b1-4)GlcNAc(b1-2)Man(a1-6)]Man(b1-4)GlcNAc(b1-4)GlcNAc
Outline: as §1

[8] = target: Fuc(a1-2)Gal(b1-4)GlcNAc(b1-6)GalNAc
Outline: as §1

[9] = target: Fuc(a1-2)Gal6S(b1-4)Glc6S
Outline: as §1

[10] = target: Fuc(a1-2)[Gal(a1-3)]Gal(b1-4)GlcNAc(b1-2)Man(a1-3)[Fuc(a1-2)[Gal(a1-3)]Gal(b1-4)GlcNAc(b1-2)Man(a1-6)]Man(b1-4)GlcNAc(b1-4)[Fuc(a1-6)]GlcNAc
Outline: as §1

[11] = target: Fuc(a1-2)[Gal(a1-3)]Gal(b1-4)GlcNAc(b1-3)[Fuc(a1-2)[Gal(a1-3)]Gal(b1-4)GlcNAc(b1-6)]GalNAc
Outline: as §1

[12] = target: Fuc(a1-2)[Gal(a1-3)]Gal(b1-4)GlcNAc(b1-6)GalNAc
Outline: as §1

[13] = target: Fuc(a1-2)[Gal(a1-3)]Gal(b1-4)[Fuc(a1-3)]Glc
Outline: as §1

[14] = target: Fuc(a1-2)[GalNAc(a1-3)]Gal(b1-3)GlcNAc(b1-3)GalNAc
Outline: as §1

[15] = target: Fuc(a1-2)[GalNAc(a1-3)]Gal(b1-4)[Fuc(a1-3)]GlcNAc
Outline: as §1

[16] = target: Fuc(a1-2)[GalNAc(a1-3)]Gal(b1-4)[Fuc(a1-3)]GlcNAc(b1-3)GalNAc
Outline: as §1

[17] = target: Fuc(a1-3)[Gal(b1-4)]Glc6S
Outline: as §1

[18] = target: Fuc(a1-3)[Gal(b1-4)]GlcNAc(b1-2)Man(a1-3)[Fuc(a1-3)[Gal(b1-4)]GlcNAc(b1-2)Man(a1-6)]Man(b1-4)GlcNAc(b1-4)GlcNAc
Outline: as §1

[19] = target: Gal(a1-3)Gal
Outline: as §1

[20] = target: Gal(a1-3)Gal(b1-3)GlcNAc(b1-6)GalNAc
Outline: as §1

[21] = target: Gal(b1-3)GalNAc
Outline: as §1

[22] = target: Gal(b1-3)GalNAc(b1-3)Gal(a1-4)Gal(b1-4)Glc
Outline: as §1

[23] = target: Gal(b1-3)GalNAc(b1-4)[Neu5Ac(a2-3)]Gal(b1-4)Glc
Outline: as §1

[24] = target: Gal(b1-3)GlcNAc(a1-3)Gal(b1-4)GlcNAc
Outline: as §1

[25] = target: Gal(b1-3)GlcNAc(b1-3)Gal(b1-4)Glc
Outline: as §1

[26] = target: Gal(b1-3)GlcNAc(b1-3)Gal(b1-4)GlcNAc(b1-6)[Gal(b1-3)GlcNAc(b1-3)]Gal(b1-4)Glc
Outline: as §1

[27] = target: Gal(b1-3)GlcNAc(b1-3)GalNAc
Outline: as §1

[28] = target: Gal(b1-3)[Fuc(a1-4)]GlcNAc(b1-3)Gal(b1-4)[Fuc(a1-3)]GlcNAc
Outline: as §1

[29] = target: Gal(b1-4)Glc
Outline: as §1

[30] = target: Gal(b1-4)GlcNAc(b1-2)Man(a1-3)[Gal(b1-4)GlcNAc(b1-2)Man(a1-6)]Man(b1-4)GlcNAc(b1-4)GlcNAc
Outline: as §1

[31] = target: Gal(b1-4)GlcNAc(b1-2)Man(a1-3)[Gal(b1-4)GlcNAc(b1-2)Man(a1-6)][Gal(b1-4)GlcNAc(b1-4)]Man(b1-4)GlcNAc(b1-4)[Fuc(a1-6)]GlcNAc
Outline: as §1

[32] = target: Gal(b1-4)GlcNAc(b1-2)Man(a1-6)Man(b1-4)GlcNAc(b1-4)GlcNAc
Outline: as §1

[33] = target: Gal(b1-4)GlcNAc(b1-3)Gal(b1-4)GlcNAc(b1-3)Gal(b1-4)GlcNAc
Outline: as §1

Binder | glycan array binding signal (z-score) [1] | glycan array binding signal (z-score) [2] | glycan array binding signal (z-score) [3] | glycan array binding signal (z-score) [4] | glycan array binding signal (z-score) [5] | glycan array binding signal (z-score) [6] | glycan array binding signal (z-score) [7] | glycan array binding signal (z-score) [8] | glycan array binding signal (z-score) [9] | glycan array binding signal (z-score) [10] | glycan array binding signal (z-score) [11] | glycan array binding signal (z-score) [12] | glycan array binding signal (z-score) [13] | glycan array binding signal (z-score) [14] | glycan array binding signal (z-score) [15] | glycan array binding signal (z-score) [16] | glycan array binding signal (z-score) [17] | glycan array binding signal (z-score) [18] | glycan array binding signal (z-score) [19] | glycan array binding signal (z-score) [20] | glycan array binding signal (z-score) [21] | glycan array binding signal (z-score) [22] | glycan array binding signal (z-score) [23] | glycan array binding signal (z-score) [24] | glycan array binding signal (z-score) [25] | glycan array binding signal (z-score) [26] | glycan array binding signal (z-score) [27] | glycan array binding signal (z-score) [28] | glycan array binding signal (z-score) [29] | glycan array binding signal (z-score) [30] | glycan array binding signal (z-score) [31] | glycan array binding signal (z-score) [32] | glycan array binding signal (z-score) [33]
B1 | -0.895 | -0.3 | -0.701 |  |  |  |  |  |  |  |  |  |  |  |  |  |  |  |  |  |  |  |  |  |  |  |  |  |  |  |  |  | 
B2 |  |  |  | -0.235 | -0.214 | 0.311 | 2.82 | 3.91 | 2.41 | 0.284 | -0.58 | 0.176 | -0.527 | 0.59 | -0.827 | -0.156 | 3.45 | 1.55 | -0.029 | -0.579 | -0.212 | 3.41 | -0.51 | -0.125 | -0.276 | -0.519 | -0.596 | 0.251 | -0.548 | -0.247 | -0.557 | 0.775 | -0.555
